The results in this text go back to PubChem BioAssay (NCI).

This is part of a sample that, as a whole, favours compounds with a hit. Of some 79,000 tested, about 15% had one in any assay. A number with no mark means an inactive call. Calls of active or inactive are those of the source. Rule as the data show it: active = growth inhibition above about 70%; inactive = the rest.

Assay [1] in a line: NCI Yeast Anticancer Drug Screen. Data for the rad50 strain (AID 155).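 Also: 0% = growth of vehicle-only cultures of the same strain.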 The conditions noted are these: S. cerevisiae rad50 strain growth inhibition, stronger effect = higher value. In outline:
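Readout: growth inhibition relative to vehicle-treated cultures. Compound exposure was carried out in a genetically defined yeast strain deficient in DNA damage repair.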

Assay [2] in a line: NCI Yeast Anticancer Drug Screen. Data for the mec2-1 strain (AID 157). The conditions noted are these: S. cerevisiae mec2-1 strain, stronger effect = higher value. In outline:
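Vehicle-treated cultures served as reference for growth inhibition of compound-exposed mec2-1 yeast.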

Assay [3] can be described thus: NCI Yeast Anticancer Drug Screen. Data for the sgs1 mgt1 strain (AID 161).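 Also: 0% = growth of cultures given vehicle only.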 The conditions noted are these: S. cerevisiae sgs1 mgt1 strain, stronger effect = higher value. In outline: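 Read-out: growth inhibition vs vehicle controls. Cells: mutant yeast strain deficient in DNA damage repair.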
Assay [4] in a line: NCI Yeast Anticancer Drug Screen. Data for the cln2 rad14 strain (AID 165).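 Also: 0% = growth equal to vehicle treated cultures.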 The conditions noted are these: S. cerevisiae cln2 rad14 strain, stronger effect = higher value. A digest of the protocol: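 Each compound was tested on cln2 rad14 yeast. Inhibition of growth was calculated against vehicle-exposed controls.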
The nature of assay [5]: NCI Yeast Anticancer Drug Screen. Data for the bub3 strain (AID 167). The conditions noted are these: S. cerevisiae bub3 mutant strain, stronger effect = higher value. In outline: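 Readout: yeast growth inhibition, expressed relative to vehicle-only wells. The test organism is a mutant strain from a panel with lesions in DNA repair or checkpoint genes.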
Assay [6] is described as follows: NCI Yeast Anticancer Drug Screen. Data for the mlh1 rad18 strain (AID 175). The conditions noted are these: S. cerevisiae mlh1 rad18 strain growth inhibition, stronger effect = higher value. In outline: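 Vehicle-treated cultures served as the reference for growth inhibition in a yeast strain carrying DNA damage repair alterations exposed to each compound.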
The mark [7] stands for this setting: at 5.0 µM (retest, dose inferred, filed as 0.5).
[8] abbreviates: at 50.0 µM (retest, dose inferred, filed as 5.0).

As for `Oc1ccccc1N=CC1CCCCC1`, the growth inhibition is -61% in assay [1] (setting [7]); 40% in assay [1] (setting [8]); 69% in assay [1] (at 50.0 µM); -27% in assay [2] (setting [7]); -24% in assay [2] (setting [8]); 37.1% in assay [2] (at 50.0 µM). Moreover, the growth inhibition in assay [3] (setting [7]) is -33%; in assay [3] (setting [8]), -23%; in assay [3] (at 50.0 µM), 28.4%; in assay [4] (setting [7]), -53%; in assay [4] (setting [8]), -31%; in assay [4] (at 50.0 µM) it was 17%. In addition, the growth inhibition in assay [5] (setting [7]) is 9%; in assay [5] (setting [8]) it was 46%; in assay [5] (at 50.0 µM), 74% (active); in assay [6] (setting [7]), -32%; in assay [6] (setting [8]), 20%; in assay [6] (at 50.0 µM), 66.2%.
As to `Cc1cc(C)nc(NS(=O)(=O)c2ccc(NC(=O)c3cccnc3Nc3cccc(Cl)c3)cc2)n1`, the growth inhibition in assay [1] (setting [7]) was -2%; in assay [1] (setting [8]), 33%; in assay [1] (at 50.0 µM) it was 45.9%; in assay [2] (setting [7]) it was -9%; in assay [2] (setting [8]) it was 34%; in assay [2] (at 50.0 µM), 13.1%. Moreover, the growth inhibition in assay [3] (setting [7]) is 6%; in assay [3] (setting [8]), 51%; in assay [3] (at 50.0 µM), 54.9%; in assay [4] (setting [7]) it was -10%; in assay [4] (setting [8]) it was 35%; in assay [4] (at 50.0 µM), 22.1%. The growth inhibition in assay [5] (setting [7]) was -6%; in assay [5] (setting [8]), 41%; in assay [5] (at 50.0 µM), 25.5%; in assay [6] (setting [7]), -1%; in assay [6] (setting [8]), 53%; in assay [6] (at 50.0 µM), 81.5% (active).
For the compound `Cc1cc(N=Nc2ccncc2C)ccc1N`, the growth inhibition in assay [1] (setting [7]) was -69%; in assay [1] (setting [8]), 98% (active); in assay [1] (at 50.0 µM) it was 92.5% (active); in assay [2] (setting [7]), -50%; in assay [2] (setting [8]), 87% (active); in assay [2] (at 50.0 µM), 52.5%. Also, the growth inhibition in assay [3] (setting [7]) is -34%; in assay [3] (setting [8]) it was 98% (active); in assay [3] (at 50.0 µM) it was 75.6% (active); in assay [4] (setting [7]) it was -45%; in assay [4] (setting [8]), 92% (active); in assay [4] (at 50.0 µM), 48.9%. Also, the growth inhibition in assay [5] (setting [7]) is -40%; in assay [5] (setting [8]), 98% (active); in assay [5] (at 50.0 µM), 89% (active); in assay [6] (setting [7]), -72%; in assay [6] (setting [8]), 96% (active); in assay [6] (at 50.0 µM), 66.7%.
On to `Nc1nc(=O)n(C2OC(CO)C(O)C2O)cc1[N+](=O)[O-]` (stereo not given), for which the growth inhibition was -10% in assay [1] (setting [7]); -9% in assay [1] (setting [8]); -5.75% in assay [1] (at 50.0 µM); -6% in assay [2] (setting [7]); -15% in assay [2] (setting [8]); 18.9% in assay [2] (at 50.0 µM). Besides, the growth inhibition in assay [3] (setting [7]) is -2%; in assay [3] (setting [8]), -5%; in assay [3] (at 50.0 µM), 4.45%; in assay [4] (setting [7]) it was -40%; in assay [4] (setting [8]) it was -13%; in assay [4] (at 50.0 µM), -10.2%. The growth inhibition in assay [5] (setting [7]) is -7%; in assay [5] (setting [8]), 1%; in assay [5] (at 50.0 µM), -12.7%; in assay [6] (setting [7]) it was 1%; in assay [6] (setting [8]), -5%; in assay [6] (at 50.0 µM), 17.9%.
As to `O=c1[nH]c2cc(Cl)ccc2nc1/C=C(\O)c1ccc(N2CCN(c3ccc(/C(O)=C/c4nc5ccc(Cl)cc5[nH]c4=O)cc3)CC2)cc1`, the growth inhibition in assay [1] (setting [7]) is 10%; in assay [1] (setting [8]), 12%; in assay [1] (at 50.0 µM), 95.8% (active); in assay [2] (setting [7]), 0%; in assay [2] (setting [8]) it was 19%; in assay [2] (at 50.0 µM) it was 96.3% (active). Also, the growth inhibition was -3% in assay [3] (setting [7]); -12% in assay [3] (setting [8]); 94.2% (active) in assay [3] (at 50.0 µM); 17% in assay [4] (setting [7]); -10% in assay [4] (setting [8]); 90.8% (active) in assay [4] (at 50.0 µM). The growth inhibition is 19% in assay [5] (setting [7]); -15% in assay [5] (setting [8]); 94.5% (active) in assay [5] (at 50.0 µM); -25% in assay [6] (setting [7]); -7% in assay [6] (setting [8]); 94.2% (active) in assay [6] (at 50.0 µM).
As for `COC(=O)C(=O)CC(=O)c1cccc(Cl)c1`, the growth inhibition was 16% in assay [1] (setting [7]); 99% (active) in assay [1] (setting [8]); 74.5% (active) in assay [1] (at 50.0 µM); 18% in assay [2] (setting [7]); 100% (active) in assay [2] (setting [8]); 77% (active) in assay [2] (at 50.0 µM). For the same compound, the growth inhibition in assay [3] (setting [7]) was 18%; in assay [3] (setting [8]) it was 99% (active); in assay [3] (at 50.0 µM) it was 64.2%; in assay [4] (setting [7]), 6%; in assay [4] (setting [8]) it was 99% (active); in assay [4] (at 50.0 µM), 21.8%. The growth inhibition is 13% in assay [5] (setting [7]); 99% (active) in assay [5] (setting [8]); 82.7% (active) in assay [5] (at 50.0 µM); 12% in assay [6] (setting [7]); 99% (active) in assay [6] (setting [8]); 74.7% (active) in assay [6] (at 50.0 µM).
On to `N#Cc1c(-c2ccc(Cl)cc2)c2c(n(C3OC(CO)C(O)C(O)C3O)c1=S)CCCC2` (stereo not given), for which the growth inhibition is -3% in assay [1] (setting [7]); 88% (active) in assay [1] (setting [8]); 9.95% in assay [1] (at 50.0 µM); -2% in assay [2] (setting [7]); 77% (active) in assay [2] (setting [8]); 10.5% in assay [2] (at 50.0 µM). For the same compound, the growth inhibition is -1% in assay [3] (setting [7]); 96% (active) in assay [3] (setting [8]); -8.85% in assay [3] (at 50.0 µM); 3% in assay [4] (setting [7]); 86% (active) in assay [4] (setting [8]); 31.2% in assay [4] (at 50.0 µM). Further, the growth inhibition in assay [5] (setting [7]) was 3%; in assay [5] (setting [8]), 96% (active); in assay [5] (at 50.0 µM), 1%; in assay [6] (setting [7]), -2%; in assay [6] (setting [8]), 96% (active); in assay [6] (at 50.0 µM), 14.9%.
For `COC(=O)C1=C(C)NC(C)=C([N+](=O)[O-])C1c1cccc(N=O)c1` (stereo not given), the growth inhibition in assay [1] (setting [7]) is 22%; in assay [1] (setting [8]), 68%; in assay [1] (at 50.0 µM) it was 74.2% (active); in assay [2] (setting [7]) it was 16%; in assay [2] (setting [8]) it was 98% (active); in assay [2] (at 50.0 µM), 72.1% (active). The growth inhibition in assay [3] (setting [7]) was 27%; in assay [3] (setting [8]) it was 86% (active); in assay [3] (at 50.0 µM), 89.8% (active); in assay [4] (setting [7]), 28%; in assay [4] (setting [8]), 45%; in assay [4] (at 50.0 µM), 57.2%. For the same compound, the growth inhibition in assay [5] (setting [7]) is 26%; in assay [5] (setting [8]), 93% (active); in assay [5] (at 50.0 µM) it was 90.2% (active); in assay [6] (setting [7]), 33%; in assay [6] (setting [8]) it was 97% (active); in assay [6] (at 50.0 µM) it was 84.4% (active).
On to `Nc1ncnc2c1c(-c1ccccc1)cn2-c1ccccc1`, for which the growth inhibition is 38% in assay [1] (setting [7]); 78% (active) in assay [1] (setting [8]); 97.8% (active) in assay [1] (at 50.0 µM); 31% in assay [2] (setting [7]); 58% in assay [2] (setting [8]); 97.3% (active) in assay [2] (at 50.0 µM). Further, the growth inhibition in assay [3] (setting [7]) is 71% (active); in assay [3] (setting [8]), 93% (active); in assay [3] (at 50.0 µM), 99% (active); in assay [4] (setting [7]), 20%; in assay [4] (setting [8]) it was 53%; in assay [4] (at 50.0 µM), 95.2% (active). In addition, the growth inhibition in assay [5] (setting [7]) was 29%; in assay [5] (setting [8]) it was 81% (active); in assay [5] (at 50.0 µM) it was 95.8% (active); in assay [6] (setting [7]) it was 27%; in assay [6] (setting [8]), 82% (active); in assay [6] (at 50.0 µM), 98.5% (active).
Take `COc1ccccc1OCC(COC(=O)Nc1ccc(C)cc1)OC(=O)Nc1ccc(C)cc1` (stereo not given): the growth inhibition in assay [1] (setting [7]) was 2%; in assay [1] (setting [8]), 2%; in assay [1] (at 50.0 µM) it was 88.4% (active); in assay [2] (setting [7]) it was -5%; in assay [2] (setting [8]), -5%; in assay [2] (at 50.0 µM), 82.4% (active). Moreover, the growth inhibition is -18% in assay [3] (setting [7]); -18% in assay [3] (setting [8]); 85.2% (active) in assay [3] (at 50.0 µM); -2% in assay [4] (setting [7]); -2% in assay [4] (setting [8]); 78.6% (active) in assay [4] (at 50.0 µM). For the same compound, the growth inhibition in assay [5] (setting [7]) was -1%; in assay [5] (setting [8]), -1%; in assay [5] (at 50.0 µM), 85% (active); in assay [6] (setting [7]) it was -1%; in assay [6] (setting [8]), -1%; in assay [6] (at 50.0 µM) it was 78.7% (active).
